In PubChem BioAssay (Tox21):
Inconclusive results are not listed. A number with no mark means an inactive call. Calls of active or inactive are those of the source. Calls follow the shape of the dose curve; as a rule, active = well fitted cell-killing curve with a large enough effect in the repeat runs; inconclusive = weak or mixed curves, or effect the other way; inactive = flat fitted curve, though single readings scatter.
% is scaled to controls: 0 for no effect and ±100 for the full control effect.

Assay: cAMP Responsive Elements (CRE) small molecule agonists, cell-based qHTS assay: qHTS cell viability counter screen (AID 2060914);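 also: viability read after 3 h of compound exposure; nearly all actives have a fitted effect of over 50% in size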
Settings: CRE-bla HEK293T viability, CellTiter-Glo luminescence, 5 h; series mostly up to 92.4 µM; activity change, negative = cytotoxicity: at the top concentration
In short: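 CRE-bla HEK 293T cells, plated 18 h at 37 °C, were exposed to compounds for 3 h at 37 °C/5% CO2. Viability was then measured in the same wells by CellTiter-Glo luminescence after 30 min at room temperature.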
In the case of `C[C@H]1C[C@H]2[C@@H]3CCC4=CC(=O)C=C[C@]4(C)[C@H]3C(=O)C[C@]2(C)[C@@]1(O)C(=O)CO`, the “activity change, negative = cytotoxicity” value is reported as 1.9% [at 42.5 µM]. With `O=C(O)CCCCC(=O)O` the Potency was “inactive”. With `COC(c1ccccc1)(c1ccccc1)[C@H](Oc1nc(C)cc(C)n1)C(=O)O` the “activity change, negative = cytotoxicity” value was 15.9% [at 42.5 µM]. In the case of `CC(=O)OC(C)OC(=O)C(C)c1ccc(-c2ccccc2)c(F)c1` (stereo not given), the “activity change, negative = cytotoxicity” value is reported as 10.1% [at 42.5 µM]. For `Oc1ccc2c(c1)-c1ccccc1C2`, the “activity change, negative = cytotoxicity” value was -8.13%. For `CCN(CC)CCNC(=O)c1c(C)[nH]c(/C=C2\C(=O)Nc3ccc(F)cc32)c1C`, the “activity change, negative = cytotoxicity” value was 6.4% [at 42.5 µM]. With `CNCCCC1c2ccccc2C=Cc2ccccc21` the “activity change, negative = cytotoxicity” value was 2.88% [at 42.5 µM]. In the case of `CC1=C(O)C(=O)CO1`, the “activity change, negative = cytotoxicity” value is reported as 0.267%. In the case of `Cc1cccc2c1ccc1ccccc12`, the “activity change, negative = cytotoxicity” value is reported as 3.67%. With `Nc1ccncc1N` the “activity change, negative = cytotoxicity” value was 3.31% [at 42.5 µM]. In the case of `CCCN(CCC)CCc1cccc2c1CC(=O)N2`, the “activity change, negative = cytotoxicity” value is reported as 14.7% [at 42.5 µM]. With `CCOC(=O)COc1ccc(C)cc1` the “activity change, negative = cytotoxicity” value was -1.07%. In the case of `O=C(Oc1ccccc1)c1cccc(C(=O)Oc2ccccc2)c1`, the “activity change, negative = cytotoxicity” value is reported as -0.532%. For `CCCC(=O)O[C@]1(C(=O)COC(=O)CC)CC[C@H]2[C@@H]3CCC4=CC(=O)CC[C@]4(C)[C@H]3[C@@H](O)C[C@@]21C`, the activity change, negative = cytotoxicity was -7.63% [at 18.9 µM]. For `CC(C)N=C=NC(C)C`, the “activity change, negative = cytotoxicity” value was -6.98%. For `CCCCOC(=O)C(C)O` (stereo not given), the “activity change, negative = cytotoxicity” value was 6.69%. For `N#CC1(c2ccc(F)cc2)CCC(=O)CC1`, the “activity change, negative = cytotoxicity” value was -0.796% [at 42.5 µM]. For `CCCNCCC`, the “activity change, negative = cytotoxicity” value was -6.14%. For `C=CCCCCCCCCCC`, the Potency was “inactive”. With `CCC1(c2ccccc2)C(=O)NCNC1=O` the Potency was “inactive”. For `O=c1n(CCCN2CCN(c3cccc(Cl)c3)CC2)nc2ccccn12`, the Potency was “inactive”. For `CCCS(=O)c1ccc2nc(NC(=O)OC)[nH]c2c1` (stereo not given), the “activity change, negative = cytotoxicity” value was 5.48% [at 42.5 µM]. In the case of `CCCCCCCCO`, the Potency is reported as “inactive”. With `CCCCCCCCCCCCCOS(=O)(=O)O` the “activity change, negative = cytotoxicity” value was -22.9%. For `O=C(Cl)c1cc(C(=O)Cl)cc(C(=O)Cl)c1`, the “activity change, negative = cytotoxicity” value was 0.587%. For `CCCC[C@H]1CN(CC2CCOCC2)C(=O)OC12CCN(C1(C)CCN(C(=O)c3c(C)ncnc3C)CC1)CC2`, the “activity change, negative = cytotoxicity” value was -0.962%. With `CC(COc1ccccc1)N(CCCl)Cc1ccccc1` (stereo not given) the “activity change, negative = cytotoxicity” value was -2.7%. For `O=S(=O)(O)c1cc(O)c2ccc(Nc3ccccc3)cc2c1`, the “activity change, negative = cytotoxicity” value was -0.323%. In the case of `CCc1c(C)[nH]c2c1C(=O)C(CN1CCOCC1)CC2` (stereo not given), the “activity change, negative = cytotoxicity” value is reported as -6.36% [at 42.5 µM]. With `CC(=O)OCC(C)OC(C)=O` (stereo not given) the “activity change, negative = cytotoxicity” value was 17.7%. For `Cc1ccccc1OCC(O)CO` (stereo not given), the “activity change, negative = cytotoxicity” value was -4.35% [at 42.5 µM]. With `CCCCC(CC)CO` (stereo not given) the Potency was “inactive”. With `CCCCC1C(=O)N(c2ccccc2)N(c2ccc(O)cc2)C1=O` (stereo not given) the “activity change, negative = cytotoxicity” value was 19% [at 42.5 µM]. For `CC[C@]12CCCN3CCc4c(n(c5ccccc45)[C@@](O)(C(=O)OC)C1)[C@@H]32`, the Potency was “inactive”. For `O=C(Cl)c1ccc(Cl)cc1Cl`, the “activity change, negative = cytotoxicity” value was -8.93%. For `CC(C)(C)c1ccc(OCC2CO2)cc1` (stereo not given), the “activity change, negative = cytotoxicity” value was 1.08%. In the case of `CCC(=O)c1ccc(O)cc1`, the “activity change, negative = cytotoxicity” value is reported as 0.458% [at 42.5 µM]. With `CCCCC(CC)COC(=O)CCCCCCCCC(=O)OCC(CC)CCCC` (stereo not given) the “activity change, negative = cytotoxicity” value was 9.57%. In the case of `CC(C)(C)c1cc(/C=C2\SC(=N)NC2=O)cc(C(C)(C)C)c1O`, the “activity change, negative = cytotoxicity” value is reported as -22.4%. In the case of `CCCCC(CC)COC(=O)c1ccc(O)cc1` (stereo not given), the “activity change, negative = cytotoxicity” value is reported as -22.4%.
